# Publication PMC3218832
# Key:
# Test in all cases: protein binding microarray; high values mean tight binding
# Details in all cases: dsDNA, one strand shown
# RELARELA (p65 homodimer) = RELARELA (p65 homodimer) (Homo sapiens, UniProt Q04206 1-307)
# p50p50 homodimer = p50p50 homodimer (Homo sapiens, UniProt P19838 7-356)
# p52p52 homodimer = target: T1, p52p52 homodimer (Homo sapiens, UniProt Q00653 4-332)
# T1 sequence: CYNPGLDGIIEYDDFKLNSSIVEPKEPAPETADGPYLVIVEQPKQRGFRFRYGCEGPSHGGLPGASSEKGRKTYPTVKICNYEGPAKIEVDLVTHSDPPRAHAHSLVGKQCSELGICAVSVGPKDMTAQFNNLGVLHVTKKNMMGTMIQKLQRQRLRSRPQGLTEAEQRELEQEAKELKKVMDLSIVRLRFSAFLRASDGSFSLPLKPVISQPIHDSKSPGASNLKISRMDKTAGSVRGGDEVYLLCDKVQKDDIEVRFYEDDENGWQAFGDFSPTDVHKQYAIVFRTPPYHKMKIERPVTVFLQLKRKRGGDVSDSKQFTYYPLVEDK
# [1] = target: RELA (p65) subunit of heterodimer;p50 subunit (Homo sapiens;Homo sapiens, UniProt Q04206;P19838 1-307;7-356)
# [2] = target: RELA (p65) subunit of heterodimer;p52 subunit (Homo sapiens;Homo sapiens, UniProt Q04206;Q00653 1-307;4-332)
# RELB subunit;p50 subunit = RELB subunit;p50 subunit (Homo sapiens;Homo sapiens, UniProt Q01201;P19838 120-401;7-356)
# RELB subunit;p52 subunit = target: T2, RELB subunit;p52 subunit (Homo sapiens;Homo sapiens, UniProt Q01201;Q00653 120-401;4-332)
# T2 sequence 1: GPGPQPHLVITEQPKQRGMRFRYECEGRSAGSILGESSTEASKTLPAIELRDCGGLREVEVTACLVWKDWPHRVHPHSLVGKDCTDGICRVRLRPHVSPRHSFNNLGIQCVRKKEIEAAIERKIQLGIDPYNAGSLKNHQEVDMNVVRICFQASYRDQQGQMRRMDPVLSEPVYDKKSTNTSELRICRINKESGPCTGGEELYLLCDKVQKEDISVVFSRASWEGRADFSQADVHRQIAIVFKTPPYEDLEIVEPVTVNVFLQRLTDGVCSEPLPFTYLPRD
# T2 sequence 2: T1 sequence
# [3] = target: C-Rel subunit;p50 subunit (Homo sapiens;Homo sapiens, UniProt Q04864;P19838 1-285;7-356)
# [4] = target: T3, C-Rel subunit;p52 subunit (Homo sapiens;Homo sapiens, UniProt Q04864;Q00653 1-285;4-332)
# T3 sequence 1: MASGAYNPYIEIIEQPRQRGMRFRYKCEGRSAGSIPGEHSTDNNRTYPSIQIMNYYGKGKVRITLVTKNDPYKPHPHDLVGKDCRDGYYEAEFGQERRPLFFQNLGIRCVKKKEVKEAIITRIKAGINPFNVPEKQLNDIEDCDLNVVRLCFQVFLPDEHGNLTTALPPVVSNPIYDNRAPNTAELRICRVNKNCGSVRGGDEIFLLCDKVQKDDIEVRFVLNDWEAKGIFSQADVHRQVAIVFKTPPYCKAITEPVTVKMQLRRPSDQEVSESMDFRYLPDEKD
# T3 sequence 2: T1 sequence
# Chain of RELARELA (p65 homodimer) (Q04206 1-307): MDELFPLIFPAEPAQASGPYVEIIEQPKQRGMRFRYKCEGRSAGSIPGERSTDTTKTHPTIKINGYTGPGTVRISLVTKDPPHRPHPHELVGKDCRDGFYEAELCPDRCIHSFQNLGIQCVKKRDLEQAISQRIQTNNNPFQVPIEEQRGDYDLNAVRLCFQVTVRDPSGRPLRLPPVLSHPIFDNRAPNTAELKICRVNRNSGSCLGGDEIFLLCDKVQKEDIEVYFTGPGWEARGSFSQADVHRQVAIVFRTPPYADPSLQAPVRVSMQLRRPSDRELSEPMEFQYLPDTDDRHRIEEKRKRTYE
# Chain of RELA (p65) subunit of heterodimer;p50 subunit (Q04206 1-307, chain 1 of 2): as the sequence (Q04206 1-307) above
# Chain of RELA (p65) subunit of heterodimer;p50 subunit (P19838 7-356, chain 2 of 2): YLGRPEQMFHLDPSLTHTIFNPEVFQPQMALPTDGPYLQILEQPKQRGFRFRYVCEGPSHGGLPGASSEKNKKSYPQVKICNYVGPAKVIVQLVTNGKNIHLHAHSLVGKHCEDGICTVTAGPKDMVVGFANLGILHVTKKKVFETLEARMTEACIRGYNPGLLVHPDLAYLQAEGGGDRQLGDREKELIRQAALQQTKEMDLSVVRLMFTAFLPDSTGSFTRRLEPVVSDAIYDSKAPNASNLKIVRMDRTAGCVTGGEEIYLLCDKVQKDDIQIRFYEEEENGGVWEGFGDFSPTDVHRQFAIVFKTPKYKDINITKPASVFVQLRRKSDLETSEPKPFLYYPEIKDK
# Chain of p50p50 homodimer (P19838 7-356): as the sequence (P19838 7-356, chain 2 of 2) above
Sequence,binding signal (RELARELA (p65 homodimer)) [z-score],binding signal (p50p50 homodimer) [z-score],binding signal (p52p52 homodimer) [z-score],binding signal [1] [z-score],binding signal [2] [z-score],binding signal (RELB subunit;p50 subunit) [z-score],binding signal (RELB subunit;p52 subunit) [z-score],binding signal [3] [z-score],binding signal [4] [z-score]
CAGTTCTTCCC,1.2,-0.0833,-0.0924,0.385,0.0986,-0.231,-0.179,0.641,0.366
AGATTCCTCCC,0.213,-0.426,-0.138,-0.135,-0.146,-0.305,-0.191,0.176,-0.118
CAATGTCTCCC,-0.338,-0.647,-0.276,-0.405,-0.499,-0.294,-0.275,-0.53,-0.561
AAGTTTCTCCC,0.793,0.601,0.198,0.383,0.17,0.576,0.357,0.423,0.189
CGGGTCGTCCT,-0.683,-1.36,-0.504,-0.972,-0.834,-0.864,-0.859,-1.15,-0.64
CGGAATTTCCT,3.7,-0.012,-0.109,1.2,0.553,-0.413,-0.0415,0.843,0.719
AGGATTTCCCT,1.99,1.23,2.18,1.44,1.61,1.58,1.91,1.36,1.67
CAGTAATTCCC,2.18,0.948,0.804,1.12,0.865,0.722,0.71,1.31,1.05
CAATGACTCCT,-0.344,-1.02,-0.692,-1.08,-1.05,-1.12,-0.995,-1.33,-1.13
GAGATTTTCCT,1.17,-0.538,-0.404,-0.116,-0.119,-0.659,-0.507,0.14,0.077
AAAGGGATCCC,0.0658,-0.302,0.0251,-0.128,-0.268,-0.184,-0.115,-0.213,-0.202
GGGTGCTCCCT,-0.519,0.136,0.0774,-0.166,0.115,-0.21,-0.168,-0.0364,0.178
GAGTAGTCCCT,0.344,1.35,1.21,0.997,0.922,1.12,1.06,0.633,0.66
AAAAAGCCCCC,1.22,1.3,2.26,1.98,2.06,2.17,2.06,1.43,2.22
CAAGAAACCCT,-0.512,-0.321,-0.245,-0.525,-0.264,-0.492,-0.353,-0.467,-0.305
CAGTGGCTCCC,-0.478,-1.44,-0.661,-0.743,-0.817,-0.932,-0.764,-1.22,-0.857
CGGTGAGCCCC,-0.508,0.0715,-0.0385,-0.0467,0.0767,-0.0666,0.236,0.3,0.314
CGAGTTCTCCC,0.00528,0.1,-0.0592,0.0957,-0.132,0.367,0.182,-0.0444,-0.16
GAGTACACCCT,-0.136,-0.892,-0.573,-0.83,-0.569,-0.614,-0.527,-0.745,-0.376
GGAGTCCTCCC,-0.114,-0.916,-0.266,-0.571,-0.463,-0.55,-0.535,-0.207,-0.576
AGAGTAGCCCT,-0.721,-1.16,-0.729,-0.963,-0.869,-0.78,-0.814,-1.22,-0.688
GAGTTAATCCC,0.0777,-0.527,-0.147,-0.451,-0.217,-0.125,-0.157,-0.186,-0.227
AGGAGAACCCT,-0.567,-0.719,-0.426,-0.838,-0.729,-0.652,-0.634,-0.871,-0.624
GGGGGCCTCCC,0.3,0.557,2.41,1.24,1.91,1.21,1.09,1,1.46
GGATTTTCCCC,3.79,1.16,2.75,2.27,2.49,2.15,2.39,1.94,2.19
AGATGGCTCCC,-0.478,-1.77,-0.619,-0.849,-0.797,-0.91,-0.841,-1.25,-0.874
GGAGAGCTCCT,-0.469,-1.71,-0.711,-1.01,-1.01,-1.17,-1.06,-1.65,-1.07
AAAGTGATCCT,-0.833,-1.79,-0.692,-1.3,-1.06,-1.27,-0.978,-1.55,-0.986
AAATTTGCCCT,0.9,-0.198,-0.202,0.0394,-0.125,-0.452,-0.337,0.26,0.00992
AGATACCCCCT,0.103,1.43,1.19,1.36,1.5,1.38,1.84,1.13,1.24
